± gives the standard deviation of the averaged measurements. Whole data set: some 33,000 sequences, median “E-score (rank enrichment, -0.5 to 0.5)” near -0.0075, cut for the highest 2% near 0.23. This is one part of a sample in which the highest values are shown more often than they occur.
test system: WT Max(13-93) synthetic (M65Nle); assay: PBM 8-mer E-score (E-score (rank enrichment, -0.5 to 0.5)); higher = stronger preferential binding
Method: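 Protein binding microarray (universal PBM chip covering all 10-mers in fixed probe flanks) with chemically synthesized human Max(13-93) bHLH-LZ analogs (not full-length Max) bearing noncanonical residues (hArg, Tha, Aib, Nle at 65) and aromatic Cys staples. Read-out per 8-mer (and its reverse complement): E-score (rank-based enrichment, -0.5 to 0.5) and Z-score of median probe intensity.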

| Sequence | PBM 8-mer E-score |
| --- | --- |
| AGAGTACG | -0.124 ± 0.0062 |
| AATACATT | 0.132 ± 0.098 |
| ACTATATC | 0.21 ± 0.015 |
| CATAAAAC | 0.0726 ± 0.027 |
| AGACAACC | 0.0303 ± 0.033 |
| AGCCGCTA | -0.263 ± 0.022 |
| TGCGTTAA | -0.0126 ± 0.025 |
| ATACCACA | 0.159 ± 0.0088 |
| AGCACGCG | 0.258 ± 0.035 |
| TATACACA | 0.0996 ± 0.085 |
| GATGTATA | 0.117 ± 0.02 |
| CTTGTTGC | 0.124 ± 0.046 |
| GGTTATCA | 0.232 ± 0.078 |
| AACGTAGT | -0.0406 ± 0.12 |
| AAACCCAG | -0.00534 ± 0.0017 |
| CTACAAAA | 0.0614 ± 0.0036 |
| ATCGTGTA | 0.0318 ± 0.041 |
| CACATGGA | 0.37 ± 0.02 |
| TGACGCCA | -0.0607 ± 0.033 |
| ACCCCGCC | 0.279 ± 0.035 |
| ATAATCAC | 0.04 ± 0.043 |
| CATCTCAA | 0.104 ± 0.017 |

| Sequence | PBM 8-mer E-score |
| --- | --- |
| AGGGAGCC | -0.227 ± 0.056 |
| GCACACGA | 0.121 ± 0.081 |
| ACGCGTAA | 0.105 ± 0.048 |
| GCGTTATA | 0.108 ± 0.025 |
| AATGCATT | 0.345 ± 0.024 |
| AACCCGCT | 0.00053 ± 0.075 |
| CGCAAGAA | -0.121 ± 0.097 |
| GACGTGTA | -0.0197 ± 0.094 |
| TATATAAA | 0.196 ± 0.099 |
| AGTTTAAA | 0.164 ± 0.0074 |
| ATATTATA | 0.309 ± 0.018 |
| AAAAATAA | 0.0936 ± 0.097 |
| CTTAATTA | 0.0675 ± 0.075 |
| AACATGGG | 0.231 ± 0.047 |
| CCAACGTC | -0.0188 ± 0.032 |
| CAAACCTA | 0.0613 ± 0.11 |
| CAGCGTAG | 0.0168 ± 0.0028 |
| GGTATACA | 0.0958 ± 0.069 |
| ACGTATTA | 0.165 ± 0.11 |
| AATTTCTA | 0.172 ± 0.047 |
| TCATGTAA | 0.148 ± 0.0053 |
| ATACCAAA | 0.124 ± 0.029 |

| Sequence | PBM 8-mer E-score |
| --- | --- |
| CTTTGTTA | 0.195 ± 0.042 |
| CATATAAA | 0.295 ± 0.098 |
| AGATAATC | -0.146 ± 0.023 |
| CTCCCATA | -0.0036 ± 0.067 |
| GAAGAACA | 0.209 ± 0.057 |
| ACATGCTC | 0.272 ± 0.0055 |
| CGTATACG | 0.241 ± 0.024 |
| AGAGTGAA | -0.133 ± 0.058 |
| AAATCCAT | 0.2404 ± 0.0018 |
| GAAATCCA | -0.0865 ± 0.057 |
| ATAACGTA | 0.203 ± 0.091 |
| GCTGATGA | -0.087 ± 0.06 |
| TAATCACA | 0.201 ± 0.049 |
| ATGGCGAA | 0.104 ± 0.068 |
| GAATGTAA | 0.163 ± 0.13 |
| ATGTGTGG | 0.148 ± 0.055 |
| GTCTTTAA | 0.0691 ± 0.12 |
| CGGGTTGC | -0.0971 ± 0.064 |
| CCATGTGC | 0.389 ± 0.0074 |
| ATGTGAGA | 0.231 ± 0.13 |
| CGCATTAA | -0.00629 ± 0.02 |
| ATATTATG | 0.242 ± 0.0093 |

| Sequence | PBM 8-mer E-score |
| --- | --- |
| CACGCGAC | 0.271 ± 0.066 |
| GAATAGGC | 0.113 ± 0.015 |
| AAGTGTAT | 0.149 ± 0.018 |
| AATGGTTA | 0.147 ± 0.038 |
| AGAAGAAA | -0.0012 ± 0.042 |
| ACTAGGCA | -0.0155 ± 0.066 |
| CGGACCTA | -0.0947 ± 0.063 |
| CATCTTTA | -0.0556 ± 0.15 |
| ACCATGTG | 0.442 ± 0.0045 |
| ATATTATC | 0.138 ± 0.011 |
| GCATGCGA | 0.238 ± 0.0068 |
| TGTGTCAA | 0.254 ± 0.011 |
| CTATTACA | 0.14 ± 0.048 |
| CGGCAATC | -0.205 ± 0.029 |
| CACGAGAA | 0.12 ± 0.075 |
| CAACTGCA | -9e-05 ± 0.065 |
| AGATTTAC | 0.119 ± 0.041 |
| GTCTCACA | 0.0533 ± 0.04 |
| CCAGAGTC | -0.155 ± 0.0016 |
| CCTTTCAC | 0.0141 ± 0.092 |
| ACAATGTC | 0.108 ± 0.095 |
| GACACAAA | 0.24 ± 0.048 |
